Records with an inconclusive call do not appear. The source made the active and inactive calls. How the source made its calls, unless noted: active means hit-call score of the fitted dose curve at least 0.9, where 1 is the maximum; inconclusive means response in the unintended direction; inactive means score below 0.9.
Legend:
[1] = ATG_AP_2_CIS: Attagene CIS-FACTORIAL HepG2 Assay for human Activator Protein 2 (AP-2) (AID 2282932; active means hit-call score of the fitted dose curve at least 0.9, where 1 is the maximum; inactive means score below 0.9); settings: HepG2 AP-2 cis-reporter, Attagene transcription factor profiling; actives raise or lower the signal
Method in brief: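 Cells (HepG2) transfected with promoter-driven reporter constructs, treated 24 h. Total RNA reverse-transcribed, reporter cDNA PCR-amplified, FAM-labelled by primer extension, digested, resolved by capillary electrophoresis. Activity fitted both directions versus DMSO.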

[2] = biological target: Transcription factor E2F1 (Homo sapiens) (UniProt Q01094); experiment: ATG_E2F_CIS: Attagene CIS-FACTORIAL HepG2 Assay for human E2F Transcription Factor 1 (AID 2282935; active means hit-call score of the fitted dose curve at least 0.9, where 1 is the maximum; inactive means score below 0.9); settings: HepG2 Attagene cis-reporter, E2F reporter RNA transcripts; actives raise or lower the signal
Method in brief: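 First, HepG2 cells were transfected with reporter transcription units. Next, they were dosed for 24 h. Then RNA was isolated, converted to cDNA, PCR-amplified, FAM-labeled, HpaI-digested and analyzed by capillary electrophoresis.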

[3] = ATG_PBREM_CIS: Attagene CIS-FACTORIAL HepG2 Assay for human Phenobarbital-responsive Enhancer Module (PBREM) (AID 2282955; active means hit-call score of the fitted dose curve at least 0.9, where 1 is the maximum; inactive means score below 0.9); settings: HepG2 PBREM cis-reporter, Attagene multiplexed transcription; actives raise or lower the signal
Method in brief: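 HepG2 cells transiently transfected with multiple cis-regulated reporter transcription units; endogenous factor activity at the PBREM element measured as reporter mRNA 24 h after dosing, via RT-PCR and capillary electrophoresis of fluorescent fragments; bidirectional fitting versus DMSO.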

[4] = ATG_PXRE_CIS: Attagene CIS-FACTORIAL HepG2 Assay for human Pregnane X Receptor Element (PXRE) (AID 2282957; active means hit-call score of the fitted dose curve at least 0.9, where 1 is the maximum; inactive means score below 0.9); settings: HepG2 Attagene CIS-FACTORIAL PXRE reporter, mRNA; actives raise or lower the signal
Method in brief: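 Using HepG2 transfected with multiple reporter transcription units, endogenous factor-driven transcription was scored as reporter mRNA after 24 h exposure.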

[5] = ATG_SREBP_CIS: Attagene CIS-FACTORIAL HepG2 Assay for human Sterol Regulatory Element Binding (SREBP) (AID 2282962; active means hit-call score of the fitted dose curve at least 0.9, where 1 is the maximum; inactive means score below 0.9); settings: HepG2 Attagene cis-factorial SREBP reporter, mRNA; actives raise or lower the signal
Method in brief: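 Endogenous factor activity is measured in HepG2 through multiplexed reporter units under cis-element control. Following a 24 h incubation, reporter transcripts are reverse-transcribed, PCR-amplified and sized by capillary electrophoresis; activity is fitted in both directions relative to DMSO.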

[6] = biological target: Peroxisome proliferator-activated receptor gamma (Homo sapiens) (UniProt P37231); experiment: ATG_PPARg_TRANS: Attagene TRANS-FACTORIAL HepG2 Assay for human Peroxisome Proliferator-activated Receptor-gamma (PPARg) (AID 2283007)
Method in brief: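 HepG2 cells transiently transfected with multiplexed GAL4-UAS reporter units and exogenous chimeric NR-Gal4 proteins; reporter mRNA quantified after 24 h compound exposure by RT-PCR, fluorescent labelling, HpaI digestion and capillary electrophoresis; gain-of-signal fitted versus DMSO baseline.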

[7] = biological target: Retinoic acid receptor RXR-alpha (Homo sapiens) (UniProt P19793); experiment: ATG_RXRa_TRANS: Attagene TRANS-FACTORIAL HepG2 Assay for human Retinoid X Receptor alpha (RXRa) (AID 2283012)
Method in brief: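 Measures exogenous chimeric NR-GAL4 activity in transfected HepG2 liver cells after 24 h of dosing. Induced reporter mRNA was detected by RT-PCR with capillary electrophoresis, and gain of signal was analysed against DMSO.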

[8] = biological target: human Thyroid Receptor alpha (THRa1), THRA (gene 7067) (UniProt P10827); experiment: ATG_THRa1_TRANS: Attagene TRANS-FACTORIAL HepG2 Assay for human Thyroid Receptor alpha (THRa1) (AID 2283014)
Method in brief: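 Reporter transcript induction, read by capillary electrophoresis of 6-FAM-labelled RT-PCR products, reflects activity of a transfected THRa1-Gal4 fusion in HepG2 liver cells. Cells were dosed for 24 h; activity was fitted in the positive direction against DMSO.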

[9] = biological target: Cellular tumor antigen p53 (Homo sapiens) (UniProt P04637); experiment: TOX21_p53_BLA_p2_ratio: Tox21 HCT-116 p53 Agonism Beta-lactamase Assay, Ratio, Phase 2 (AID 2283592)
Method in brief: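 Plated HCT116 p53-bla cells (4000/well) received compound after 5 h, then 16 h at 37C/5% CO2. CCF4-AM added, 2 h RT. Ratio of 460 to 530 nm emission taken as the p53 reporter signal.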

[10] = biological target: Cellular tumor antigen p53 (Homo sapiens) (UniProt P04637); experiment: TOX21_p53_BLA_p3_ratio: Tox21 HCT-116 p53 Agonism Beta-lactamase Assay, Ratio, Phase 3 (AID 2283596)
Method in brief: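 Cells were seeded at 4000/well, rested 5 h at 37C, then dosed with DMSO compound solutions (217-fold dilution) for 16 h. CCF4-AM substrate was loaded for 2 h at room temperature, and the 460/530 nm emission ratio was fitted for gain of signal versus DMSO.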

[11] = biological target: Cellular tumor antigen p53 (Homo sapiens) (UniProt P04637); experiment: TOX21_p53_BLA_p5_ratio: Tox21 HCT-116 p53 Agonism Beta-lactamase Assay, Ratio, Phase 5 (AID 2283599)
Method in brief: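 HCT-116 cells carrying a p53-inducible beta-lactamase reporter were seeded at 4000 cells/well and dosed after 5 h with compound in DMSO (217-fold dilution). After 16 h at 37C, CCF4-AM substrate was added for 2 h, and the 460/530 nm emission ratio was scored as gain-of-signal versus DMSO.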

[12] = TOX21_p53_BLA_p5_viability: Viability Assessment in the Tox21 HCT-116 p53 Agonism Beta-lactamase Assay, Phase 5 (AID 2283600)
Method in brief: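 Workflow: seed 4000 cells per well, wait 5 h, add compounds (DMSO, 217-fold dilution), incubate 16 h, load CCF4-AM 2 h, add CellTiter-Glo, read luminescence after 30 min.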

[13] = biological target: Cellular tumor antigen p53 (Homo sapiens) (UniProt P04637); experiment: TOX21_p53_BLA_p4_ratio: Tox21 HCT-116 p53 Agonism Beta-lactamase Assay, Ratio, Phase 4 (AID 2283601)
Method in brief: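 HCT116 cells carrying an inducible beta-lactamase reporter were plated at 4000 cells/well, rested 5 h, then exposed to compounds in DMSO (217-fold dilution) for 16 h at 37C. CCF4-AM substrate was loaded 2 h at room temperature; 460/530 nm emission ratio scored gain-of-signal versus DMSO.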

[14] = ACEA_ER_AUC_viability: ACEA Biosciences xCELLigence Real-Time Cell Analysis on Estrogen Receptor Agonism for Viability (AID 2283782);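 further: hit means loss of impedance signal meaning reduced cell growth or viability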
Method in brief: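 Continuous-exposure impedance cell analysis uses T-47D cells in charcoal-stripped serum, eight 1:4 dilutions topping at 100 uM final, biological duplicate. Area under the growth curve at 80 h is fitted against DMSO baseline.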

[15] = ATG_M_61_CIS: Attagene CIS-FACTORIAL HepG2 Assay for M61 Transcription Factor (Internal Marker) (AID 2282937; active means hit-call score of the fitted dose curve at least 0.9, where 1 is the maximum; inactive means score below 0.9); settings: HepG2 Attagene CIS-FACTORIAL M61 internal marker reporter; actives raise or lower the signal
Method in brief: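 HepG2 cells transiently transfected with cis-element-driven multiple reporter transcription units, dosed for 24 h. Reporter mRNA measured by RT-PCR, 6-FAM primer-extension labelling, HpaI digestion and capillary electrophoresis; bidirectional fit versus DMSO baseline.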

[16] = ATG_GLI_CIS: Attagene CIS-FACTORIAL HepG2 Assay for human Zinc Finger Protein GLI1 (AID 2282945; active means hit-call score of the fitted dose curve at least 0.9, where 1 is the maximum; inactive means score below 0.9); settings: HepG2, Attagene cis-factorial reporter mRNA, GLI element; actives raise or lower the signal
Method in brief: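 HepG2 cells transiently transfected with cis-promoter multiplexed reporter units report endogenous transcription factor activity. After 24 h chemical exposure, reporter mRNA was quantified by RT-PCR, 6-FAM labelling, HpaI digestion and capillary electrophoresis, with bidirectional fitting against DMSO.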

[17] = ATG_Oct_MLP_CIS: Attagene CIS-FACTORIAL HepG2 Assay for human Octamer-Binding Transcription Factor (Oct) (AID 2282993; active means hit-call score of the fitted dose curve at least 0.9, where 1 is the maximum; inactive means score below 0.9); settings: HepG2 Attagene cis-factorial Oct reporter, mRNA; actives raise or lower the signal
Method in brief: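 Read-out: reporter mRNA via RT-PCR plus capillary electrophoresis of 6-FAM-labelled fragments. Transiently transfected HepG2, 24 h exposure, endogenous TF activity on cis elements. Gain or loss of signal fitted relative to DMSO.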

[18] = ATG_PPRE_CIS: Attagene CIS-FACTORIAL HepG2 Assay for human Peroxisome Proliferator-activated Response Element (PPRE) (AID 2282958; active means hit-call score of the fitted dose curve at least 0.9, where 1 is the maximum; inactive means score below 0.9); settings: HepG2 PPRE cis-element reporter, Attagene transcription factor profiling; actives raise or lower the signal
Method in brief: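 HepG2 cells transiently transfected with multiplexed cis-element reporter units measure endogenous transcription factor activity. After 24 h compound exposure, reporter mRNA is quantified by RT-PCR, 6-FAM labeling, HpaI digestion and capillary electrophoresis; bidirectional fits are made against DMSO baseline.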

[19] = biological target: human Peroxisome Proliferator-activated Receptor alpha (PPARa), PPARA (gene 5465) (UniProt Q07869); experiment: ATG_PPARa_TRANS: Attagene TRANS-FACTORIAL HepG2 Assay for human Peroxisome Proliferator-activated Receptor alpha (PPARa) (AID 2283001)
Method in brief: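 Cells (HepG2) are transfected with multiple reporter transcription units, exposed to chemical for 24 h, then total RNA is reverse-transcribed and amplified. Labelled products are quantified by capillary electrophoresis; induction is referenced to DMSO.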

[20] = biological target: Aryl hydrocarbon receptor (Homo sapiens) (UniProt P35869); experiment: ATG_Ahr_CIS: Attagene CIS-FACTORIAL HepG2 Assay for human Aryl Hydrocarbon Receptor (Ahr) (AID 2282930; active means hit-call score of the fitted dose curve at least 0.9, where 1 is the maximum; inactive means score below 0.9); settings: HepG2 AhR cis-factorial reporter transcription; actives raise or lower the signal
Method in brief: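 Values derive from bidirectional fitting against DMSO negative control. Underlying signal: cis-element reporter mRNA in transiently transfected HepG2, harvested 24 h post-dose and measured by RT-PCR plus capillary electrophoresis.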

Measured: AC50

Chain of Peroxisome proliferator-activated receptor gamma (Homo sapiens) (P37231 whole entry, looked up, the tested form may be a part): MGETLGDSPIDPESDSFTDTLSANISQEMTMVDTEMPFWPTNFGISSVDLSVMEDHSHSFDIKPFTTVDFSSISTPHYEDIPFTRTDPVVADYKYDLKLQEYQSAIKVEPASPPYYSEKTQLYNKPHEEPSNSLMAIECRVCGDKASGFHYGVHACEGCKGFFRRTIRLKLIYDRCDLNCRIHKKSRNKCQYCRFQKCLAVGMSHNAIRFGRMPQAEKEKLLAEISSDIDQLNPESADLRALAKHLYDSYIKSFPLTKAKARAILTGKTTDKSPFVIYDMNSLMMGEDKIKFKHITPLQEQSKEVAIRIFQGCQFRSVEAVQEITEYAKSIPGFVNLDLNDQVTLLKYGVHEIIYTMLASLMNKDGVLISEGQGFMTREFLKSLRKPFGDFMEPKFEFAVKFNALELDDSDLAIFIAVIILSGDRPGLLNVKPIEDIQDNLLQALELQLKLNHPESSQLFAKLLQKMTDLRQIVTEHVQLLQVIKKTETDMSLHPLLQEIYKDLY
Chain of Cellular tumor antigen p53 (Homo sapiens) (P04637 whole entry, looked up): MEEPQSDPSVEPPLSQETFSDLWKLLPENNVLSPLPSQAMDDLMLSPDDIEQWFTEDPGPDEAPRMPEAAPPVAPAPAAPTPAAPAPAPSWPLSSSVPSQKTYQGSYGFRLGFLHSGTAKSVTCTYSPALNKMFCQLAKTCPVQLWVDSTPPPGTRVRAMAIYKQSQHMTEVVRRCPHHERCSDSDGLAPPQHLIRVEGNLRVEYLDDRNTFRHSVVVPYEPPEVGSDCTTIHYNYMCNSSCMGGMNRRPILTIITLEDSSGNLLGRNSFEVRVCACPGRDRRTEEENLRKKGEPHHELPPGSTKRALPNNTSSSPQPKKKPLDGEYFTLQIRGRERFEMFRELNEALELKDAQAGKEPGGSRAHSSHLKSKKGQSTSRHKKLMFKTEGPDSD
Chain of Retinoic acid receptor RXR-alpha (Homo sapiens) (P19793 whole entry, looked up, the tested form may be a part): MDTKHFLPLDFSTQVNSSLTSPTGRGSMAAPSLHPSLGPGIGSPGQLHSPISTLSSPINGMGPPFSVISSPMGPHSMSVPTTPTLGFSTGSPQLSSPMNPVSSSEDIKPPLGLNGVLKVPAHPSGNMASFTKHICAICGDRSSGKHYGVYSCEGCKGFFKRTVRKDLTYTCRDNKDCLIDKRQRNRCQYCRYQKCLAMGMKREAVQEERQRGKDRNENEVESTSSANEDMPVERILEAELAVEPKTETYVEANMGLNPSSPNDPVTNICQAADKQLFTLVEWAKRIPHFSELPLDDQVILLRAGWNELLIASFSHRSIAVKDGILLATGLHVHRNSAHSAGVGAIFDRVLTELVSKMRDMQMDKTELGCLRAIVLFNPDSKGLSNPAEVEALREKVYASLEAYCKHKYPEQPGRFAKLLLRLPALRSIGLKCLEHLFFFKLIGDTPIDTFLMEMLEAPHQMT
Chain of Transcription factor E2F1 (Homo sapiens) (Q01094 whole entry, looked up): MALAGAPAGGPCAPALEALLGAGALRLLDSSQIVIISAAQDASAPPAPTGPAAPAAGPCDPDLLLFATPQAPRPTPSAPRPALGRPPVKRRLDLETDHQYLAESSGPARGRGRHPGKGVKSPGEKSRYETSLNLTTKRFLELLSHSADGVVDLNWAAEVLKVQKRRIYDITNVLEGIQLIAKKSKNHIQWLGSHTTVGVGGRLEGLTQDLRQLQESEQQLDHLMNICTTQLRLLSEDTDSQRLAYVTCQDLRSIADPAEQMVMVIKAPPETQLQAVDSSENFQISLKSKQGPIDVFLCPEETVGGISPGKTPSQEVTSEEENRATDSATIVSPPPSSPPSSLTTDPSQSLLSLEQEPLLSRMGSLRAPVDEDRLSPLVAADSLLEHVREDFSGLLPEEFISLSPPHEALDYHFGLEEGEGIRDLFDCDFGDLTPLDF
Chain of human Thyroid Receptor alpha (THRa1), THRA (gene 7067) (P10827 whole entry, looked up, the tested form may be a part): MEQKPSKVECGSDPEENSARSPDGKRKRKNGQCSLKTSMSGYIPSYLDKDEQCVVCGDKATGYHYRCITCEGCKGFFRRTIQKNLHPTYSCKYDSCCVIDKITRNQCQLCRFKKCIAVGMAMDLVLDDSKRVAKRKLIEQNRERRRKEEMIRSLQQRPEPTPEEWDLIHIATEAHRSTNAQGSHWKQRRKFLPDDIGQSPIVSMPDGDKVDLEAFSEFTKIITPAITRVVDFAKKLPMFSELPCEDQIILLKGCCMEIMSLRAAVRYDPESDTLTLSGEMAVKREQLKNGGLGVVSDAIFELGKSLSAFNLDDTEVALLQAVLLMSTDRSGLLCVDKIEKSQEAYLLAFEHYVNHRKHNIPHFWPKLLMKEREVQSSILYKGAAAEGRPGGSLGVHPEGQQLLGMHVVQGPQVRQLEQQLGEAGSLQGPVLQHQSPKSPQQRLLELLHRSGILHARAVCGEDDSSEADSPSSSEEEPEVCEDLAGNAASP
Chain of human Peroxisome Proliferator-activated Receptor alpha (PPARa), PPARA (gene 5465) (Q07869 whole entry, looked up): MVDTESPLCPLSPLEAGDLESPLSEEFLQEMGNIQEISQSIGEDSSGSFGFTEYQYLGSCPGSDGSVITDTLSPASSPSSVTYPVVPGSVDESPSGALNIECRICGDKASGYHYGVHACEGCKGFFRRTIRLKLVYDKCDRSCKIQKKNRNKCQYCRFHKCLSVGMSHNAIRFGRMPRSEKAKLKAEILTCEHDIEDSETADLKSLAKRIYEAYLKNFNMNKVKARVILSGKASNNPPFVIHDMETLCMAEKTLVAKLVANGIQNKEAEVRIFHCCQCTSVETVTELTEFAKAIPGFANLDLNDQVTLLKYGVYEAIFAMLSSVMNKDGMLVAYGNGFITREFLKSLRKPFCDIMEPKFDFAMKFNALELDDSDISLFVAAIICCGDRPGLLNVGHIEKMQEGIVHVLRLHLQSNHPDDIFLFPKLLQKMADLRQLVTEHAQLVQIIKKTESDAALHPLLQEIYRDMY
Chain of Aryl hydrocarbon receptor (Homo sapiens) (P35869 whole entry, looked up): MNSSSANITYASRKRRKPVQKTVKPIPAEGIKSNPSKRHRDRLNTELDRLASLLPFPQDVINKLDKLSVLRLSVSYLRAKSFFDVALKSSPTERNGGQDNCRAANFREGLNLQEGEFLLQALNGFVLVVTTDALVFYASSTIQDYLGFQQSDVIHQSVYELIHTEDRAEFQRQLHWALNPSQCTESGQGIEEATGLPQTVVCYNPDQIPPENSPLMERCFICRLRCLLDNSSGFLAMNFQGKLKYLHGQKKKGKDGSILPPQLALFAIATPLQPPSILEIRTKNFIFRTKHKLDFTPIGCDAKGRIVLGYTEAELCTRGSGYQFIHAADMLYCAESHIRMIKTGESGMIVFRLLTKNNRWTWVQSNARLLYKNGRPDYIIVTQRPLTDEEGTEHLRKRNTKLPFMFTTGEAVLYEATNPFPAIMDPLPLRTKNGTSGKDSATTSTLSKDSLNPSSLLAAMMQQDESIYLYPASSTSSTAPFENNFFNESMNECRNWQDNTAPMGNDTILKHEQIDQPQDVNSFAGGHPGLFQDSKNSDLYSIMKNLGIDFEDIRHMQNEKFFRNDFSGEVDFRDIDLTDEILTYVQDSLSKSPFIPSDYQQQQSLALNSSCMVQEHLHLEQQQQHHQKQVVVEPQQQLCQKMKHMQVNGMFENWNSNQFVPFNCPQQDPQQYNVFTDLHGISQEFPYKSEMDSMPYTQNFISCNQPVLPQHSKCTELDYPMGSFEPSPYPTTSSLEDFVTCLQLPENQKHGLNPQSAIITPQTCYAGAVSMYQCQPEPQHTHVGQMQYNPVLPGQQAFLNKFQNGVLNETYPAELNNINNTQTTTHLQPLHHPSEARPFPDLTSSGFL

Nc1ccccc1C(=O)Oc1ccc2ccccc2c1
active: [1] 66.8 µM | [5] 65.5 µM | [6] 54.9 µM | [7] 152 µM | [11] 83.5 µM | [14] 24.4 µM
inactive: [2] | [3] | [4] | [8] | [9] | [10] | [12] | [13]

CC1CCC(=O)O1 (centres undefined)
active: [14] 50 µM
inactive: [1] | [2] | [15] | [16] | [4] | [17] | [8] | [9] | [10] | [11]

CN(C)CCC#N
not listed: [3] | [4] | [5] | [10] | [15] | [17] | [20]
inactive: all other assays above

CCCCOP(=O)(O)OCCCC
active: [14] 20.3 µM
inactive: [16] | [4] | [18] | [5] | [17] | [19] | [6] | [8]

CC(C)c1ccc(O)cc1
active: [4] 33.6 µM
not listed: [8] | [9] | [14] | [20]
inactive: all other assays above

CCOC(=O)C1OC1(C)c1ccccc1 (centres undefined)
active: [4] 100 µM | [6] 100 µM
not listed: [1] | [5] | [8] | [18]
inactive: all other assays above

O=C(O)C(Br)Br
not listed: [4] | [6] | [8] | [18] | [19] | [20]
inactive: all other assays above

C[N+](C)=CCl
inactive: [1] | [2] | [5] | [6] | [7] | [8]
